Measured values published in article PMC7862700, “An all-to-all approach to the identification of sequence-specific readers for epigenetic DNA modifications on cytosine”.

How the values were obtained:
Experiment in all cases: DAPPL (digital affinity profiling via proximity ligation, sequencing); 10 mM Tris-HCl pH 7.5, 50 mM NaCl, 1 mM DTT, 4% glycerol, room temperature, 30 min; GST-TFs on glutathione beads, 16-mer random dsDNA library, 0.1% formaldehyde crosslink after washing; high values mean tight binding
[1] = target: T1, FLI1 (Homo sapiens, UniProt Q01543 1-452); conditions: protein: recombinant; tags: N-terminal GST; dsDNA, one strand shown
T1 sequence: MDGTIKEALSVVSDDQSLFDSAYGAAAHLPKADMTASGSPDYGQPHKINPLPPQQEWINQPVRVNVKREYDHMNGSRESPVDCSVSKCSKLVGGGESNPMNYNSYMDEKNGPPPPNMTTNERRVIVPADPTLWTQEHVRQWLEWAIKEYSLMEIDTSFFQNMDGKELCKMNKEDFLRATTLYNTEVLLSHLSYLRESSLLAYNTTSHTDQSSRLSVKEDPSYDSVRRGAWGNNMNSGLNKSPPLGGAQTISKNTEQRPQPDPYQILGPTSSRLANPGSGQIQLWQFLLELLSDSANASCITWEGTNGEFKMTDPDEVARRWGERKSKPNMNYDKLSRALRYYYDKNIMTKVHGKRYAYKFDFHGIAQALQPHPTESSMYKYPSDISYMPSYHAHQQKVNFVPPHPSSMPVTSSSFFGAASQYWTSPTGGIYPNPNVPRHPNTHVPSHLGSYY
In short: (§1)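 Pools of DNA-barcoded human transcription factors, expressed in yeast as GST fusions on glutathione beads and combined with a tag-only sample, were incubated with 200 nmole of a 16-mer random double-stranded DNA library. Incubation took 30 min at room temperature in Tris/NaCl/DTT/glycerol buffer and was followed by washing, 0.1% formaldehyde crosslinking, proximity ligation (BsaI/T4 ligase, 1 h, 37 °C), PCR amplification and sequencing on an Illumina NextSeq500. Binding signal is the ratio of a hexamer's read frequency for a factor to its frequency for the tag-only sample.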

[2] = target: T2, ELK1 (Homo sapiens, UniProt P19419 1-428); conditions: protein: recombinant; tags: N-terminal GST; dsDNA, one strand shown
T2 sequence: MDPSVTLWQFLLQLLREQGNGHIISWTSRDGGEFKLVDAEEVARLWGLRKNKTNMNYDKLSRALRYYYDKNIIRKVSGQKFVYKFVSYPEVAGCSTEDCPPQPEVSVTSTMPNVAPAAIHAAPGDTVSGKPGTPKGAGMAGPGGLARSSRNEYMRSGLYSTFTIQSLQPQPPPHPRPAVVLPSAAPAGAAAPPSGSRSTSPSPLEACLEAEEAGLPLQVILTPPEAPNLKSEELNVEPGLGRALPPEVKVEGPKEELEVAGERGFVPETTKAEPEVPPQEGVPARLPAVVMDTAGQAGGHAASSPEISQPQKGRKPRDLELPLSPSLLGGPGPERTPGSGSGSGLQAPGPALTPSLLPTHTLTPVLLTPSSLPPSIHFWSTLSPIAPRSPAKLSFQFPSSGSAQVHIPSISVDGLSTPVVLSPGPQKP
In short: as §1

[3] = target: T3, GABPA (Homo sapiens, UniProt Q06546 1-454); conditions: protein: recombinant; tags: N-terminal GST; dsDNA, one strand shown
T3 sequence: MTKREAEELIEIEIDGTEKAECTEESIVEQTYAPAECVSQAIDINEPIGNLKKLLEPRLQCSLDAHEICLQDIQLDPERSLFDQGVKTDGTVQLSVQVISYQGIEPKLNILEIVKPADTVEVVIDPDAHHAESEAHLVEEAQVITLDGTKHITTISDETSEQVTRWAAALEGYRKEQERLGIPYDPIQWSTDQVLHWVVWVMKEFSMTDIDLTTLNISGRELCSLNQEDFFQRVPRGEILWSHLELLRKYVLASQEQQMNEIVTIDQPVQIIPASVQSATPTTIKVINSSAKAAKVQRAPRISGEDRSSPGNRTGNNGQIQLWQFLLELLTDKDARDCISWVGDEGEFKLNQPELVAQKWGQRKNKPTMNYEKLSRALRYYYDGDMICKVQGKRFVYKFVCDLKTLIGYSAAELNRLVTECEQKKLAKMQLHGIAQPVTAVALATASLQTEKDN
In short: as §1

[4] = target: T4, ERG (Homo sapiens, UniProt P11308 1-479); conditions: protein: recombinant; tags: N-terminal GST; dsDNA, one strand shown
T4 sequence: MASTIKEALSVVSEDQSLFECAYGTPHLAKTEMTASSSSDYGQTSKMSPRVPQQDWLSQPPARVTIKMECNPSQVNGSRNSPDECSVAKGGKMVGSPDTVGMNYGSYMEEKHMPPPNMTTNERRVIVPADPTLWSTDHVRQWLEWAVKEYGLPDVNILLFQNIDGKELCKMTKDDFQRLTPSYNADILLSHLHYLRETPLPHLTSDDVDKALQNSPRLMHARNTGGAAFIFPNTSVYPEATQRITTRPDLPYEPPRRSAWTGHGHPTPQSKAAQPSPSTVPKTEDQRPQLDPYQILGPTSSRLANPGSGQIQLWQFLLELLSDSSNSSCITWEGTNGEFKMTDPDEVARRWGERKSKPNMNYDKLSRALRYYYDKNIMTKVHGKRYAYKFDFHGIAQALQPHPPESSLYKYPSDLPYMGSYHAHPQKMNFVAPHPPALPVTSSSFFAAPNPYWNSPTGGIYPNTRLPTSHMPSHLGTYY
In short: as §1

[5] = target: ELF1 (Homo sapiens, UniProt P32519 1-619); conditions: protein: recombinant; tags: N-terminal GST; dsDNA, one strand shown
In short: as §1

[6] = target: T5, EHF (Homo sapiens, UniProt Q9NZC4 1-300); conditions: protein: recombinant; tags: N-terminal GST; dsDNA, one strand shown
T5 sequence: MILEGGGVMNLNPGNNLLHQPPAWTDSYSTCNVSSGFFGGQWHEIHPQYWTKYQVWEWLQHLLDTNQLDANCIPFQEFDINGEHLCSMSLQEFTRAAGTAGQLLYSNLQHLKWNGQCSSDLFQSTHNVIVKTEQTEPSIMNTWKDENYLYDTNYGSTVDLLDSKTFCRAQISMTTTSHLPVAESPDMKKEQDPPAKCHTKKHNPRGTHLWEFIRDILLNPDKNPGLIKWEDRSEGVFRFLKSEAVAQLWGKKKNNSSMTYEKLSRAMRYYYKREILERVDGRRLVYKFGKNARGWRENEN
In short: as §1

[7] = target: SPI1 (Homo sapiens, UniProt P17947 1-270); conditions: protein: recombinant; tags: N-terminal GST; dsDNA, one strand shown
In short: as §1

[8] = target: SPIB (Homo sapiens, UniProt Q01892 1-262); conditions: protein: recombinant; tags: N-terminal GST; dsDNA, one strand shown
In short: as §1

[9] = target: T6, ELK3 (Homo sapiens, UniProt P41970 1-407); conditions: protein: recombinant; tags: N-terminal GST; dsDNA, one strand shown
T6 sequence: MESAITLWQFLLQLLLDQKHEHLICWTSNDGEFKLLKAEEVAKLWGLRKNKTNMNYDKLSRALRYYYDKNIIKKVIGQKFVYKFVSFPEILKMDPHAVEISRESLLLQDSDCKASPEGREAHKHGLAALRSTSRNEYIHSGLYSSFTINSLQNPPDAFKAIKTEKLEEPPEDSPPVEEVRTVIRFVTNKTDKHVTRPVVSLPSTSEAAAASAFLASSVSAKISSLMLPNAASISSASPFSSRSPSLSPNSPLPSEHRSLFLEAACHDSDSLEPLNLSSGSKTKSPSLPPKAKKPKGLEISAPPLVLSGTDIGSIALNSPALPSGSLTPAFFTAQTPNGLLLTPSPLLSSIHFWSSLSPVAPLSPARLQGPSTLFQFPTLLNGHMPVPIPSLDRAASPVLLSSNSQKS
In short: as §1

[10] = target: T7, FEV (Homo sapiens, UniProt Q99581 1-238); conditions: protein: recombinant; tags: N-terminal GST; dsDNA, one strand shown
T7 sequence: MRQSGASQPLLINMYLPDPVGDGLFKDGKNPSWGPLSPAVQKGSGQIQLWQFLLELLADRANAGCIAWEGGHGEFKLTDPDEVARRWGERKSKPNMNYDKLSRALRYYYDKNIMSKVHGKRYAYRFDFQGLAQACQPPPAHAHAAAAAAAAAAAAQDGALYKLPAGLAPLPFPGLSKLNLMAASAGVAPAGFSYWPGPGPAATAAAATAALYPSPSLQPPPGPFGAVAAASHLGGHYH
In short: as §1

[11] = target: ETV5 (Homo sapiens, UniProt P41161 1-510); conditions: protein: recombinant; tags: N-terminal GST; dsDNA, one strand shown
In short: as §1

[12] = target: HSF1 (Homo sapiens, UniProt Q00613 1-529); conditions: protein: recombinant; tags: N-terminal GST; chain copies: 3; dsDNA, one strand shown
In short: as §1

[13] = target: T8, SPIC (Homo sapiens, UniProt Q8N5J4 1-248); conditions: protein: recombinant; tags: N-terminal GST; dsDNA, one strand shown
T8 sequence: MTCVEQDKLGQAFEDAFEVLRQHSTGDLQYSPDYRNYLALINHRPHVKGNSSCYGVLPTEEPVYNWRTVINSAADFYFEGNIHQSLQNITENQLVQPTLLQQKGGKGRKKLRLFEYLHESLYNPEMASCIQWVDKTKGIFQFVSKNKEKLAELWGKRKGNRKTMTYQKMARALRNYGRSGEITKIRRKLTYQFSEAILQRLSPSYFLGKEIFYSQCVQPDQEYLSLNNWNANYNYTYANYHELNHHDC
In short: as §1

[14] = target: ELF4 (Homo sapiens, UniProt Q99607 1-663); conditions: protein: recombinant; tags: N-terminal GST; dsDNA, one strand shown
In short: as §1

[15] = target: T9, ELK4 (Homo sapiens, UniProt P28324-2 1-405); conditions: protein: recombinant; tags: N-terminal GST; dsDNA, one strand shown
T9 sequence: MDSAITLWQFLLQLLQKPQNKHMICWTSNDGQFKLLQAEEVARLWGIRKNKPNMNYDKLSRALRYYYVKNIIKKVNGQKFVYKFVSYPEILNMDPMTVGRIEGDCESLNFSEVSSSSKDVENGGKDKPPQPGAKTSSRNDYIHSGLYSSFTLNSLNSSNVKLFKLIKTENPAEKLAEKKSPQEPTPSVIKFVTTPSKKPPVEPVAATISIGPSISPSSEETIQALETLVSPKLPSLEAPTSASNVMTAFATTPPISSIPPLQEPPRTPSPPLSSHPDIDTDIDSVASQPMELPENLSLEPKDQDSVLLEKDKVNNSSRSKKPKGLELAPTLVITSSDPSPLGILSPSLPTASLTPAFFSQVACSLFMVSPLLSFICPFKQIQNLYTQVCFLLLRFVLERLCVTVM
In short: as §1

[16] = target: T10, ETV2 (Homo sapiens, UniProt O00321 1-342); conditions: protein: recombinant; tags: N-terminal GST; dsDNA, one strand shown
T10 sequence: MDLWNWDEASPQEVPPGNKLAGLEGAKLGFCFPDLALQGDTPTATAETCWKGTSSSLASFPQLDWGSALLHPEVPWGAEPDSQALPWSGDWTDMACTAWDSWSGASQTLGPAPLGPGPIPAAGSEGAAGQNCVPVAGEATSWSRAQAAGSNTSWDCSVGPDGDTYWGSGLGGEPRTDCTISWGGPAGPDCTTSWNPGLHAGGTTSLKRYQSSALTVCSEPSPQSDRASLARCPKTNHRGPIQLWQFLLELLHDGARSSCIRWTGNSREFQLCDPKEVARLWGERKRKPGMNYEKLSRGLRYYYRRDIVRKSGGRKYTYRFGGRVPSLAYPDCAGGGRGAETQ
In short: as §1

[17] = target: T11, ELF3 (Homo sapiens, UniProt P78545 1-371); conditions: protein: recombinant; tags: N-terminal GST; dsDNA, one strand shown
T11 sequence: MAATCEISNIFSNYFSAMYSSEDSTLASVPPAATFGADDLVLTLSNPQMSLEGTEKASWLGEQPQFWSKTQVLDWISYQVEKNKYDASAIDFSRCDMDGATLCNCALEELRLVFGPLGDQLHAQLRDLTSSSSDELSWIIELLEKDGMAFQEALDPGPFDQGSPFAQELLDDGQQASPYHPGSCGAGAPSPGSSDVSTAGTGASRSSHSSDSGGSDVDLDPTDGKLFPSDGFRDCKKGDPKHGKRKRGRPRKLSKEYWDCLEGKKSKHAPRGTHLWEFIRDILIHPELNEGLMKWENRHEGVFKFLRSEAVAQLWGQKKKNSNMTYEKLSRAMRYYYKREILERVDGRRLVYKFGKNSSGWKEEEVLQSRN
In short: as §1

[18] = target: CRX (Homo sapiens, UniProt O43186 1-299); conditions: protein: recombinant; tags: N-terminal GST; dsDNA, one strand shown
In short: as §1

[19] = target: ETV1 (Homo sapiens, UniProt P50549 1-477); conditions: protein: recombinant; tags: N-terminal GST; dsDNA, one strand shown
In short: as §1

ETV5, sequence (P41161 whole entry): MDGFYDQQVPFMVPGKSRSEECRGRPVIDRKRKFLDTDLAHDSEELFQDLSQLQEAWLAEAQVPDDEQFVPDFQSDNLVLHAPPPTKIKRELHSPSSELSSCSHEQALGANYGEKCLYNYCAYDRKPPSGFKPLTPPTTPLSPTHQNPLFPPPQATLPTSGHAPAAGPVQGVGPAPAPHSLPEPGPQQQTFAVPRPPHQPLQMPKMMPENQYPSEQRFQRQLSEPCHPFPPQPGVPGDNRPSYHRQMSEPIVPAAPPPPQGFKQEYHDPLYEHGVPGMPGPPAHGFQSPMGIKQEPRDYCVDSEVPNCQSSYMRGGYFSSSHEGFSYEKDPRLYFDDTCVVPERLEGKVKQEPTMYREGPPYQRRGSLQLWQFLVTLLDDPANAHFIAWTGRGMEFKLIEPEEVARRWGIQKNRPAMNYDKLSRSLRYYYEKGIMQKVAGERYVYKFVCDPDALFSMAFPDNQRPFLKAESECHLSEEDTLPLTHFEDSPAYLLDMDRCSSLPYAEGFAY
HSF1, sequence (Q00613 whole entry): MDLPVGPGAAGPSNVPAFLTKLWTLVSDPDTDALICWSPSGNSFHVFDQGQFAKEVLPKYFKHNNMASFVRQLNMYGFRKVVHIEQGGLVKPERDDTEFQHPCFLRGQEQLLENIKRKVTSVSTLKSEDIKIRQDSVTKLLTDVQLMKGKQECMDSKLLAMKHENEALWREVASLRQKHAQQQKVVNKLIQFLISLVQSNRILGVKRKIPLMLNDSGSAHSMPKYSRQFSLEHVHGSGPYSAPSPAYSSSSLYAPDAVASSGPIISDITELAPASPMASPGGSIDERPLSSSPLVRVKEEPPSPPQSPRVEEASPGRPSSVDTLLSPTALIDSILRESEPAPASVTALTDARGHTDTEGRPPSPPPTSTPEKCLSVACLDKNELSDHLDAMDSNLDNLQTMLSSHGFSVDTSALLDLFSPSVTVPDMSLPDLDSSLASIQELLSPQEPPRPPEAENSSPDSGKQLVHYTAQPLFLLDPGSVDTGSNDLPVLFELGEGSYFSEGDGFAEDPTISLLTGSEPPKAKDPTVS
ETV1, sequence (P50549 whole entry): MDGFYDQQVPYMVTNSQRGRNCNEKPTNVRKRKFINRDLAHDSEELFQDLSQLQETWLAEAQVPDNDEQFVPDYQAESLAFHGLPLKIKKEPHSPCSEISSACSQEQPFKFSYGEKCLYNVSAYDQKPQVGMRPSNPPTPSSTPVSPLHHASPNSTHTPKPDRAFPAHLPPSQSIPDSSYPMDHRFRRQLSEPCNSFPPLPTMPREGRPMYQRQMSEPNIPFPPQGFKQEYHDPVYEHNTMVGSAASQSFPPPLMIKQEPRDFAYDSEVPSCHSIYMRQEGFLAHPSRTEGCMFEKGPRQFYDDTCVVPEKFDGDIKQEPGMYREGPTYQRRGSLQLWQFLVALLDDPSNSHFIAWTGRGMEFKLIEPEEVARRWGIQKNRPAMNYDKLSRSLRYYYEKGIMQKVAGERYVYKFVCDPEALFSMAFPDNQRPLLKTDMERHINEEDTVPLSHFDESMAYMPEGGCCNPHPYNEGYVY
ELF4, sequence (Q99607 whole entry): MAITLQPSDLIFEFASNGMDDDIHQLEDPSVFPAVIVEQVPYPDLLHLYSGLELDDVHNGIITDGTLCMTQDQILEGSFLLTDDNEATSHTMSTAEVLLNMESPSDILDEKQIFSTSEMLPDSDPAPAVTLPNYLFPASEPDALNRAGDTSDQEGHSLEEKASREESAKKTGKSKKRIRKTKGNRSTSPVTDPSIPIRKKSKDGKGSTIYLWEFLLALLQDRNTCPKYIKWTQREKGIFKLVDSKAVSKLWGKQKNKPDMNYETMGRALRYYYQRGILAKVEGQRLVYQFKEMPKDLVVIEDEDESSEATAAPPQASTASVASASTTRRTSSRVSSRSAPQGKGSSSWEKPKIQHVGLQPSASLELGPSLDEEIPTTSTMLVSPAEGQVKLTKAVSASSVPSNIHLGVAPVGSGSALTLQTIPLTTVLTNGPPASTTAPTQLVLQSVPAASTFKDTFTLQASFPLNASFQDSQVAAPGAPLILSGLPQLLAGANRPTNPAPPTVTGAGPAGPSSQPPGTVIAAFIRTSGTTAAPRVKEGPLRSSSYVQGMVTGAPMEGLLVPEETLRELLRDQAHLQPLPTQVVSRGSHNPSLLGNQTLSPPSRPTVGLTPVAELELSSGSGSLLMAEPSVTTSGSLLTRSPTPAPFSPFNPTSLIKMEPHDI
ELF1, sequence (P32519 whole entry): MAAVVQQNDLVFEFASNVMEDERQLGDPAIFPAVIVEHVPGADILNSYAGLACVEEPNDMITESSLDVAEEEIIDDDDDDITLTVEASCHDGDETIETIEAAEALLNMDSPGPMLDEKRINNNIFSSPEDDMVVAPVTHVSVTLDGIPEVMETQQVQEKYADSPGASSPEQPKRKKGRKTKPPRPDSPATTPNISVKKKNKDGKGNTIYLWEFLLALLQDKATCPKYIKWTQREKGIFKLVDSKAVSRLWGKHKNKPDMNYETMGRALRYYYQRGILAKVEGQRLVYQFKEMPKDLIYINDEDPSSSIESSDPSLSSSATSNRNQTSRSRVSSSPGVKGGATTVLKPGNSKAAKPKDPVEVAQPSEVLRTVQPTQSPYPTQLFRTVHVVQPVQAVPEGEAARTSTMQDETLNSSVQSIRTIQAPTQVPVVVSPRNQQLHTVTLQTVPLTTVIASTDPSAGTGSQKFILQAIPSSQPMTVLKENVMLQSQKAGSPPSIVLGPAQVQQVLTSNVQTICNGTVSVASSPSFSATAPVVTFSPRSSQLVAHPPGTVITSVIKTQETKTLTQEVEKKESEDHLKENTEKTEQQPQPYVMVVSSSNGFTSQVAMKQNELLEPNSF
CRX, sequence (O43186 whole entry): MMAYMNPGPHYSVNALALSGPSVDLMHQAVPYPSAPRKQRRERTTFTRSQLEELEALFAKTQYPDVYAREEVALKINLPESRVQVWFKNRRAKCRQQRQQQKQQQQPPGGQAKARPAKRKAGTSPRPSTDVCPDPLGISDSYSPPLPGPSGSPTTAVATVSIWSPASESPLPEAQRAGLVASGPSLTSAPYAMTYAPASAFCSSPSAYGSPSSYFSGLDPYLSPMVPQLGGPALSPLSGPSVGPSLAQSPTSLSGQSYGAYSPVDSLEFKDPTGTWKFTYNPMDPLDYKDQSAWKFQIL
SPIB, sequence (Q01892 whole entry): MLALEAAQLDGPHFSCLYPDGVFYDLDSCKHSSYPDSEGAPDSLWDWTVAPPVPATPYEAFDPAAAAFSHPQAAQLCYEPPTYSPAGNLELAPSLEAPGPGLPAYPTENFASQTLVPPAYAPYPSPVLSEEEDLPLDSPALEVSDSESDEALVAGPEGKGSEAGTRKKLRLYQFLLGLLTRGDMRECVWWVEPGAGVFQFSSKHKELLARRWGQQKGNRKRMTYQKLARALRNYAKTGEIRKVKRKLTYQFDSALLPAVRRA

AAGTCC
binding signal [1]: 1.21 fold enrichment (6-mer frequency, TF over GST control)
binding signal [2]: 1.31 fold enrichment (6-mer frequency, TF over GST control)
binding signal [3]: 1.18 fold enrichment (6-mer frequency, TF over GST control)
binding signal [4]: 1.35 fold enrichment (6-mer frequency, TF over GST control)
binding signal [5]: 1.23 fold enrichment (6-mer frequency, TF over GST control)
binding signal [6]: 1.27 fold enrichment (6-mer frequency, TF over GST control)
binding signal [7]: 1.36 fold enrichment (6-mer frequency, TF over GST control)
binding signal [8]: 1.28 fold enrichment (6-mer frequency, TF over GST control)
binding signal [9]: 1.27 fold enrichment (6-mer frequency, TF over GST control)
binding signal [10]: 1.34 fold enrichment (6-mer frequency, TF over GST control)
binding signal [11]: 1.28 fold enrichment (6-mer frequency, TF over GST control)
binding signal [12]: 1.08 fold enrichment (6-mer frequency, TF over GST control)
binding signal [13]: 1.3 fold enrichment (6-mer frequency, TF over GST control)
binding signal [14]: 1.19 fold enrichment (6-mer frequency, TF over GST control)
binding signal [15]: 1.25 fold enrichment (6-mer frequency, TF over GST control)
binding signal [16]: 1.19 fold enrichment (6-mer frequency, TF over GST control)
binding signal [17]: 1.3 fold enrichment (6-mer frequency, TF over GST control)
binding signal [18]: 1.19 fold enrichment (6-mer frequency, TF over GST control)
binding signal [19]: 1.26 fold enrichment (6-mer frequency, TF over GST control)
